Paper PMC4552634, “A New Set of Chemical Starting Points with Plasmodium falciparum Transmission-Blocking Potential for Antimalarial Drug Discovery” (PLoS ONE, 2015)
In all, about 13,000 compounds went through this assay and about 3,200 (25%) showed an effect of 50% or more. The list shows a part of the results.

System: P. falciparum stage V gametocytes
Parameters: BacTiter-Glo ATP luminescence viability of purified stage V gametocytes in 384-well plates, per cent inhibition versus DMSO
Details: 48 h, 5 µM; inhibitor

Row | SMILES | % Inhibition [%]
1 | COc1ccc(-c2cccc(NC(=O)c3ccc(C#N)cc3)c2)cc1CN(C)CCN(C)C [TCMDC-133341] | 14.59
2 | CC(C)Nc1cc(C(=O)N[C@@H](Cc2ccccc2)[C@H](O)CNCc2cccc(C(F)(F)F)c2)c(F)c(N2CCCCS2(=O)=O)c1 [TCMDC-135538] | 3.895
3 | Cc1ccc(NC(=O)N2CCCN(CCCCCNC(=O)/C=C/c3ccc(Cl)c(Cl)c3)CC2)cc1 [TCMDC-135744] | -49.55
4 | FC(F)(F)c1cc(C(F)(F)F)c2cc(CNCCCNc3nc4ccccc4[nH]3)[nH]c2c1 [TCMDC-139965] | -11.18
5 | Fc1ccc(CNc2ccc3ncc(-c4cccnc4)n3n2)cc1 [TCMDC-136674] | 19.94
6 | CC1CN=C(c2ccc(NC(=O)c3ccc(C(=O)Nc4ccc(C5=NCC(C)N5)cc4)cc3)cc2)N1 (stereo not shown) [TCMDC-137474] | 8.984
7 | CCOc1ccc(C(=O)N2CCOC(CCN3CCC(c4ccccc4)CC3)(c3ccc(Cl)c(Cl)c3)C2)cc1 (stereo not shown) [TCMDC-135344] | -65.78
8 | CNC(=O)CC(=O)NCCc1ccc(Cl)cc1 [TCMDC-131647] | -3.705
9 | COc1ccc(Cl)c(CC2c3cc(O)c(Cl)cc3CCN2C)c1 (stereo not shown) [TCMDC-137168] | -67.78
10 | COc1ccc(CNCc2ccc(-c3cccc(-c4nc5ccccc5[nH]4)c3)cc2)cc1.O=C(O)C(F)(F)F [TCMDC-132546] | 33.45
11 | CCOc1ccccc1C(=O)N1CCc2cc3nccc(N4CCN5CCC[C@H]5C4)c3cc21 [TCMDC-140042] | 21.16
12 | O=C(Nc1ccc(-c2cccc(-c3nc4ccc(C(F)(F)F)cc4[nH]3)c2)cc1)Nc1ccc(Cl)c(Cl)c1 [TCMDC-133278] | -24.62
13 | COc1cc(NC(=O)c2ccc(-c3ccc(C(C)=O)cc3)s2)ccc1OCCN1CCCC1 [TCMDC-138864] | -4.371
14 | CN1CCN(CC(=O)Nc2cccc(-c3cccc(-c4nc5ccccc5[nH]4)c3)c2)CC1 [TCMDC-136972] | 82.82
15 | CN(/N=C/C=C/c1ccc(Cl)cc1)c1nc(NCCc2ccc(O)cc2)nc(N2CCNCC2)n1 [TCMDC-138546] | 80.85
16 | NC(N)=NN=CC(=O)Nc1cccc(C(F)(F)F)c1 [TCMDC-137563] | 10.63
17 | COc1ccc(-c2ccc(CNCc3ccsc3)cc2)cc1S(=O)(=O)NCCN1CCCC1 [TCMDC-132283] | 107.3
18 | CC(C)Cn1ncc2c3c(N)nc(N)nc3ccc21 [TCMDC-137970] | 3.163
19 | OCCN1CCN(C2Cc3ccc(F)cc3Sc3ccc(Cl)cc32)CC1 (stereo not shown) [TCMDC-123467] | 11.59
20 | Cc1ccc2c(Cl)c(C(=O)N3CC(C)OC(C)C3)sc2c1 (stereo not shown) [TCMDC-125624] | 35.35
21 | NC1=NC(c2ccccc2)N(c2ccc(Cl)c(Cl)c2)C(N)=N1 (stereo not drawn) [TCMDC-136305] | 1.025
22 | C=CCn1c(Sc2ccc(C#N)c([N+](=O)[O-])c2)nnc1-c1ccc(OC)cc1 [TCMDC-135605] | 28.83
23 | CCN1CCC(N(Cc2ccc(-c3ccc(C(F)(F)F)cc3)cc2)C(=O)Cn2c(SCc3cccc(F)c3F)cc(=O)c3ccccc32)C1 (stereo not drawn) [TCMDC-141301] | 106.2

Row | SMILES | % Inhibition [%]
24 | Cc1noc(C)c1-c1cccc(CNCc2ccc(-c3cccc(-c4nc5cc(C(F)(F)F)ccc5[nH]4)c3)cc2)c1.O=C(O)C(F)(F)F [TCMDC-133051] | -9.881
25 | COc1ccc2nccc([C@@H](O)CN3CCC(NCc4ccc5cccc(O)c5n4)CC3)c2n1 [TCMDC-140748] | 43.79
26 | O=C(NC1CCC(CN2CCC(c3c[nH]c4ccccc34)CC2)CC1)c1cc(-c2cccc(Cl)c2)n(-c2ccc(Cl)cc2Cl)n1 (stereo not drawn) [TCMDC-140353] | -7.21
27 | Nc1nc(N)c2cc(NS(=O)(=O)c3ccc(-c4ccccc4)cc3)ccc2n1 [TCMDC-135430] | 5.991
28 | COc1cc(F)c2ncc(F)c(CCN3C[C@H](CNCc4ccc5c(n4)NC(=O)CS5)[C@H](O)C3)c2c1 [TCMDC-136333] | 73.35
29 | N#Cc1cccc(NC(=O)Nc2ccc3c(c2)CCN(C2CCC2)CC3)c1 [TCMDC-136005] | 22.54
30 | COc1ccc2nccc([C@@H](O)CN3CCC(NC(=O)/C=C/c4ccc5cc(C)[nH]c5c4)CC3)c2c1 [TCMDC-141041] | -19.17
31 | Cc1cnc(NCC2CCCCC2)nc1NCC(=O)Nc1ccccc1 [TCMDC-134753] | -41.32
32 | CC(=O)N(Cc1ccc(-c2ccc(CNCCc3ccccc3)cc2)cc1)C1CCN(Cc2ccccc2)CC1 [TCMDC-140530] | 41.5
33 | N#Cc1ccc(C=CC(=O)NC2CCC(CCN3CCc4ccc(-c5cnccn5)cc4CC3)CC2)cc1 (stereo not shown) [TCMDC-140327] | -34.09
34 | COCC(=O)N(Cc1ccccc1-c1ccc(CNCCc2ccccc2)cc1)C1CCN(Cc2ccccc2)CC1 [TCMDC-140534] | 105.6
35 | Brc1ccccc1CNc1ccnc(NCCn2ccnc2)n1 [TCMDC-134666] | 85.3
36 | CC(=O)Nc1ccc(COc2ccc(Nc3ccnc4cc(-c5ccccn5)ccc34)cc2)cc1 [TCMDC-138206] | 116.6
37 | CC(C)c1cc(C(=O)N[C@@H](Cc2ccccc2)[C@H](O)CNC2CCCCC2)cc(N2CCCC2=O)c1 [TCMDC-138861] | 41.96
38 | N=C(N)c1cccc(-c2cc(-c3cccc(C(=N)N)c3)on2)c1 [TCMDC-137789] | 11.2
39 | Oc1c(C(Nc2ccccn2)c2ccc(Cl)cc2Cl)ccc2cccnc12 (stereo not drawn) [TCMDC-125559] | 98.53
40 | COc1ccc(-c2cccc(NC(=O)c3ccc(F)cc3)c2)cc1CNC(C)C [TCMDC-132608] | 77.83
41 | CCN(CC)CCNc1c2ccc(Cl)cc2nc2ccc(OC)nc12 [TCMDC-137937] | -10.21
42 | C=CCN1C(=O)CN(S(=O)(=O)c2ccc(-n3nc(C)cc3C)cc2)C1=S [TCMDC-131799] | -1.195
43 | Cc1noc(C)c1-c1cccc(CNCc2ccc(-c3ccc(-c4nc5cccc(C)c5[nH]4)cc3)cc2)c1.O=C(O)C(F)(F)F [TCMDC-133061] | -10.97
44 | COc1cc(C2CCN(CCCCNC(=O)c3ccc(NC(=O)c4cc(C(F)(F)F)cc(C(F)(F)F)c4)cc3)CC2)ccc1OC(C)C [TCMDC-138285] | 55.31
45 | CCCCCC(C)NC[C@@H](O)[C@H](Cc1ccccc1)NC(=O)c1cc(NCC)cc(N2CCCCS2(=O)=O)c1 (stereo partly shown) [TCMDC-135293] | 40.73
46 | CN1CCN(c2ccc(Nc3c(C(N)=O)cnc4cc(-c5ccoc5)ccc34)cc2)CC1.Cl [TCMDC-135440] | -93.68

Row | SMILES | % Inhibition [%]
47 | CCOc1cc(Cc2cnc(N)nc2N)cc(OC)c1OC [TCMDC-137664] | -4.101
48 | O=C(Nc1cccc(Cl)c1)OC1CCCN2CCCCC12 (stereo not drawn) [TCMDC-132073] | 14.89
49 | Cc1cc(NCCC(=O)Nc2ccccc2)nc(NCCOc2ccccc2)n1 [TCMDC-134878] | 88.65
50 | CCCCOc1c(CCNCCCCNCCc2cc(OC)c3ccccc3c2OCCCC)cc(OC)c2ccccc12 [TCMDC-137848] | 124.7
51 | COc1ccc(NC(=O)[C@H](Cc2ccccc2)Nc2cc(C)nc(NCCc3ccc(F)cc3)n2)cc1 [TCMDC-134786] | 103.7
52 | CCOC(=O)c1cc(Cl)cc(Cl)c1OCCCON1C(N)=NC(N)=NC1(C)C [TCMDC-131703] | 21.46
53 | Cc1c(C)n(C2CCCC2)c2ncnc(OC3CCN(CC(=O)NCC4CC4)CC3)c12 [TCMDC-134421] | 19.09
54 | Cc1c(F)cc(C(=O)NC2CC2)cc1-c1ccc2c(cnn2S(=O)(=O)c2cccs2)c1 [TCMDC-135215] | -11.35
55 | O=C1OC2(CN1CC1CCN(Cc3ccc(O)c(Cl)c3)CC1)c1ccccc1-c1ccccc12 [TCMDC-136071] | 20.11
56 | CC(C)c1nc(N2CCN(C(=S)NCc3ccccc3)CC2)c(C#N)c2c1COC(C)(C)C2 [TCMDC-124093] | 85.74
57 | CCc1cn2c3c(cc(C(=O)N[C@@H](Cc4ccccc4)[C@H](O)CNC4CCOCC4)cc13)N(CC(F)(F)F)S(=O)(=O)CC2 [TCMDC-135652] | 61.24
58 | O=C(Nc1cccc(-c2ccc(-c3nc4ccc(F)cc4[nH]3)cc2)c1)c1ccoc1 [TCMDC-136843] | -15.37
59 | FC(F)(F)c1ccc2[nH]c(-c3ccc(-c4ccc(CN5CCN(c6cnccn6)CC5)cc4)s3)nc2c1.O=C(O)C(F)(F)F [TCMDC-132677] | 4.163
60 | Cc1ccc(CN(Cc2ccc(C(=O)N(C)C)cc2)Cc2ccc3c(c2)OCCO3)cc1C [TCMDC-136617] | 24.15
61 | CNS(=O)(=O)CCNCc1ccc(-c2ccc3ncnc(Nc4ccc(OCc5ccccc5)cc4)c3c2)o1 [TCMDC-138102] | -59.33
62 | COc1ccc(NC(=O)/C=C/c2cc(Br)ccc2F)cc1OCCN(C(C)C)C(C)C [TCMDC-140668] | -43.25
63 | COc1ccc(CCc2ccc(-c3c(C)[nH]c(C)c(Cl)c3=O)cc2)cc1 [TCMDC-135654] | 77.1
64 | Cc1cn(CC(=O)Nc2cccc(-c3cccc(-c4nc5ccc(C(F)(F)F)cc5[nH]4)c3)c2)c(=O)[nH]c1=O [TCMDC-137036] | 18.51
65 | CCCCCN1CCCN(Cc2cccc(NC(=O)c3cc4ccccc4s3)c2)CC1 [TCMDC-141872] | 97.12
66 | OC(CNC1CCCCC1)Cn1c2ccc(Br)cc2c2cc(Br)ccc21 (stereo not drawn) [TCMDC-124059] | 90.2
67 | CC(=O)N1CCN(c2ccc(NC(=O)c3oc(-c4ccccc4)nc3C(F)(F)F)cn2)CC1 [TCMDC-135142] | -12.47
